Source: PMC7862700, “An all-to-all approach to the identification of sequence-specific readers for epigenetic DNA modifications on cytosine”

Experiments:
Assay in all cases: DAPPL (digital affinity profiling via proximity ligation, sequencing); 10 mM Tris-HCl pH 7.5, 50 mM NaCl, 1 mM DTT, 4% glycerol, room temperature, 30 min; GST-TFs on glutathione beads, 16-mer random dsDNA library, 0.1% formaldehyde crosslink after washing; high values mean tight binding
Conditions in all cases: protein: recombinant; tags: N-terminal GST; dsDNA, one strand shown
[1] = target: T1, FLI1 (Homo sapiens, UniProt Q01543 1-452)
T1 sequence: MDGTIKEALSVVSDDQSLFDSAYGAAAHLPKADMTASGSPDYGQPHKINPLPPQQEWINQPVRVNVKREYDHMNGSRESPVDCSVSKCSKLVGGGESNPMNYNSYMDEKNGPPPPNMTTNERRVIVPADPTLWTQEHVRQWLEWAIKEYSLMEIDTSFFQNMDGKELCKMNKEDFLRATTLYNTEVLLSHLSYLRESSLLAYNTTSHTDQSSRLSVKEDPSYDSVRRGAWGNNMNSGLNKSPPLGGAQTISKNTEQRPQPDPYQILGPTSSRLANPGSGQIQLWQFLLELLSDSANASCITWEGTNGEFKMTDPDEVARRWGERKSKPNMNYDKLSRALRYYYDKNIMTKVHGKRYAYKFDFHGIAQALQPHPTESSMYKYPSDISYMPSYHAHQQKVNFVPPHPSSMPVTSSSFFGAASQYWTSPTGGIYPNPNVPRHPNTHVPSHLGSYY
Procedure, shortened: (§1)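 Binding signal is defined as a hexamer's read frequency for one factor over its frequency for the tag-only sample. To obtain reads, GST-fused human transcription factors were expressed in yeast, captured on glutathione beads, barcoded with DNA and pooled with that sample. Pools met 200 nmole of a 16-mer random double-stranded DNA library in Tris/NaCl/DTT/glycerol buffer for 30 min at room temperature before washing, 0.1% formaldehyde crosslinking, proximity ligation (BsaI/T4 ligase, 1 h, 37 °C), PCR and Illumina NextSeq500 sequencing.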

[2] = target: T2, ELK1 (Homo sapiens, UniProt P19419 1-428)
T2 sequence: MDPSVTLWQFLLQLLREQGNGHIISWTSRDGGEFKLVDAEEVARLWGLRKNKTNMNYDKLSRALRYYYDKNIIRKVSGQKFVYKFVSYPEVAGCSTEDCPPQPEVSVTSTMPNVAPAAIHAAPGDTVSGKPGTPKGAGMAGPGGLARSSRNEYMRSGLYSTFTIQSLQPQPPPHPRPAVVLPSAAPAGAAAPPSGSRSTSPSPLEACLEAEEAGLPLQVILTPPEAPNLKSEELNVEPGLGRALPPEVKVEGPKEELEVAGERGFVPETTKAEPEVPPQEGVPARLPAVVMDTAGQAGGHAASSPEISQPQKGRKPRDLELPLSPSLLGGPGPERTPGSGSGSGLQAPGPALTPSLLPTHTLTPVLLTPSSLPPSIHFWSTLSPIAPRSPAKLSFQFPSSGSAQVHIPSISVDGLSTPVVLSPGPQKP
Procedure, shortened: as §1

[3] = target: T3, GABPA (Homo sapiens, UniProt Q06546 1-454)
T3 sequence: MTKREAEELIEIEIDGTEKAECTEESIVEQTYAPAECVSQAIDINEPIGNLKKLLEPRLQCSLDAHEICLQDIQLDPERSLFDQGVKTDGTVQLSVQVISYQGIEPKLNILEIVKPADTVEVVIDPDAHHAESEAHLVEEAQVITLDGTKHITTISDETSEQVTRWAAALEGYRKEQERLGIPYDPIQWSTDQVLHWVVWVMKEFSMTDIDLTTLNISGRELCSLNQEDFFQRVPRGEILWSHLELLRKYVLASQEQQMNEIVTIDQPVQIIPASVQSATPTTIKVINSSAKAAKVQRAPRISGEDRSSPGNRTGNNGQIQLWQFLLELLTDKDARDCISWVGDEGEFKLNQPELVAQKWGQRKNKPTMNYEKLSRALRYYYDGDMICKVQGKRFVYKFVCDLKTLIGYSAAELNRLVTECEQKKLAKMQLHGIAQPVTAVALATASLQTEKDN
Procedure, shortened: as §1

[4] = target: ELF1 (Homo sapiens, UniProt P32519 1-619)
Procedure, shortened: as §1

[5] = target: T4, EHF (Homo sapiens, UniProt Q9NZC4 1-300)
T4 sequence: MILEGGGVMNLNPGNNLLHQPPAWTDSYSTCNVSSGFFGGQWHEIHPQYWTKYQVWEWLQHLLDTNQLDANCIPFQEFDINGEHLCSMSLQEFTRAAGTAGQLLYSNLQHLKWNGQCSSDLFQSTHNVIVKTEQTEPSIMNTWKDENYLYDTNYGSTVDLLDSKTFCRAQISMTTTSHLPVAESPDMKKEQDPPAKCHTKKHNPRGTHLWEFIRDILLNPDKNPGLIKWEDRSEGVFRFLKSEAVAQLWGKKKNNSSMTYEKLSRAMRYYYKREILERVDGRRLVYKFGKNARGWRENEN
Procedure, shortened: as §1

[6] = target: SPIB (Homo sapiens, UniProt Q01892 1-262)
Procedure, shortened: as §1

[7] = target: T5, ELK3 (Homo sapiens, UniProt P41970 1-407)
T5 sequence: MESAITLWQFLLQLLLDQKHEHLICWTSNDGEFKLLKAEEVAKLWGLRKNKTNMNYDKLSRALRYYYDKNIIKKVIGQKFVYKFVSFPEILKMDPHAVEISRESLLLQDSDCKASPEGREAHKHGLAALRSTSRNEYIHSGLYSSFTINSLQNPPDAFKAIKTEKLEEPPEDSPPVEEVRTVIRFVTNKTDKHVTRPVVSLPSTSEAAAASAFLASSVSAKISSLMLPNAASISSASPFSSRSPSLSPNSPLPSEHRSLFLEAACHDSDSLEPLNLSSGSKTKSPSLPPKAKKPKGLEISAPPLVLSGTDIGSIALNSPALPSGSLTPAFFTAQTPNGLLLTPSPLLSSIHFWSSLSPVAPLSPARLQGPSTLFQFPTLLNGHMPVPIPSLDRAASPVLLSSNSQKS
Procedure, shortened: as §1

[8] = target: ETV5 (Homo sapiens, UniProt P41161 1-510)
Procedure, shortened: as §1

[9] = target: ELF4 (Homo sapiens, UniProt Q99607 1-663)
Procedure, shortened: as §1

[10] = target: T6, ETV2 (Homo sapiens, UniProt O00321 1-342)
T6 sequence: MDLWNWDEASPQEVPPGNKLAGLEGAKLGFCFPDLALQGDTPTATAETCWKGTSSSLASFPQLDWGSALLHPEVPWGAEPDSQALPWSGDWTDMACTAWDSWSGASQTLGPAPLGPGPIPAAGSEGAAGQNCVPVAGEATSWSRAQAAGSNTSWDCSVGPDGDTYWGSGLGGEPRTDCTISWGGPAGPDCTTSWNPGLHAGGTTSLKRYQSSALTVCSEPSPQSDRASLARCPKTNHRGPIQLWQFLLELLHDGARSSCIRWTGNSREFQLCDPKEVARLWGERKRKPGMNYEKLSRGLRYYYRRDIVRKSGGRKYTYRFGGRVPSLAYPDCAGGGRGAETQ
Procedure, shortened: as §1

[11] = target: T7, ELF3 (Homo sapiens, UniProt P78545 1-371)
T7 sequence: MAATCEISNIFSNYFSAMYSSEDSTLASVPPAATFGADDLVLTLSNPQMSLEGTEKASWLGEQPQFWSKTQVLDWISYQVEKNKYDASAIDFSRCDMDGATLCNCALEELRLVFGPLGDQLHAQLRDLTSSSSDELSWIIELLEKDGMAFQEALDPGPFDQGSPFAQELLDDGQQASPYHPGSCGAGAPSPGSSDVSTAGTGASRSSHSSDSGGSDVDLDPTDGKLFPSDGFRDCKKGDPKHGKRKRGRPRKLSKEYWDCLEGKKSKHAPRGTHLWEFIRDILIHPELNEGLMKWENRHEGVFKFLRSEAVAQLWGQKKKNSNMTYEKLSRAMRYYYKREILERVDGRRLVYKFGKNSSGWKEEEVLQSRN
Procedure, shortened: as §1

[12] = target: ETV1 (Homo sapiens, UniProt P50549 1-477)
Procedure, shortened: as §1

[13] = target: T8, ETS2 (Homo sapiens, UniProt P15036 1-469)
T8 sequence: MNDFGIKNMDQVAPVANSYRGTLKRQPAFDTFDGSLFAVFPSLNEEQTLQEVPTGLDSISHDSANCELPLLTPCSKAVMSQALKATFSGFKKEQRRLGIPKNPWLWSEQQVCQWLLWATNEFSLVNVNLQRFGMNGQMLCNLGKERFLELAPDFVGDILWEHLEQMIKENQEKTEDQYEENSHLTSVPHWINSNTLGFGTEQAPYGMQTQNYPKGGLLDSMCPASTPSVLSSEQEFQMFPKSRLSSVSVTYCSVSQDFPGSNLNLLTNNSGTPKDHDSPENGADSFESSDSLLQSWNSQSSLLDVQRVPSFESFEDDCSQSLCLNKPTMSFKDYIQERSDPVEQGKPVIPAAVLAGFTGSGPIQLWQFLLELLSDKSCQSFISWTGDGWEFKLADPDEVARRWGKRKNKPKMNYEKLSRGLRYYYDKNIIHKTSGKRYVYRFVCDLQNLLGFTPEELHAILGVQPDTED
Procedure, shortened: as §1

[14] = target: T9, ETV3 (Homo sapiens, UniProt P41162-2 1-143)
T9 sequence: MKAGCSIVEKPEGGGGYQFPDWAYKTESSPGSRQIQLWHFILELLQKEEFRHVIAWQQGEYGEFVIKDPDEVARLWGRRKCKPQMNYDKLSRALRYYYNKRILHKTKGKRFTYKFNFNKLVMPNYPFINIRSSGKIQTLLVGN
Procedure, shortened: as §1

Chain of ETV5 (P41161 whole entry): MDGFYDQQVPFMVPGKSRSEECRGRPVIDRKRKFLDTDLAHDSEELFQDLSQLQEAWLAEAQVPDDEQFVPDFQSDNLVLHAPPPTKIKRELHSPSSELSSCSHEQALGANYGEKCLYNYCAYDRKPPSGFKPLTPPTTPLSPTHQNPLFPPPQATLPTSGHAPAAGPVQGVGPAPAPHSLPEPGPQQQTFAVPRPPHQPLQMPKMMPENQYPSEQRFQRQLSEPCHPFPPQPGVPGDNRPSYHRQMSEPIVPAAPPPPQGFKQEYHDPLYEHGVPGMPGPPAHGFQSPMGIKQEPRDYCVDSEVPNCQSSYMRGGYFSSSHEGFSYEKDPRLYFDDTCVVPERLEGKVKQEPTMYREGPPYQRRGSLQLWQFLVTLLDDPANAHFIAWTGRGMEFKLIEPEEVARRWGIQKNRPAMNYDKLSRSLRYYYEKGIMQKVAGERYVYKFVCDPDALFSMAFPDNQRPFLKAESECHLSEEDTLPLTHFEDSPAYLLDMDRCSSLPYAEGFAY
Chain of SPIB (Q01892 whole entry): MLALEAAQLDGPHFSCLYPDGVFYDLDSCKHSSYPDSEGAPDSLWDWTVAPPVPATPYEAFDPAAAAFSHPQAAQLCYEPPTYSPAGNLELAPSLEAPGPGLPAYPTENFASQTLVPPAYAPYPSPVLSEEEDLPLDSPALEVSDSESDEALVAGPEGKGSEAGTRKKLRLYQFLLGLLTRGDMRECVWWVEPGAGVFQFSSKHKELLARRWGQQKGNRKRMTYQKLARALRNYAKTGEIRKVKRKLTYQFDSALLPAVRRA
Chain of ETV1 (P50549 whole entry): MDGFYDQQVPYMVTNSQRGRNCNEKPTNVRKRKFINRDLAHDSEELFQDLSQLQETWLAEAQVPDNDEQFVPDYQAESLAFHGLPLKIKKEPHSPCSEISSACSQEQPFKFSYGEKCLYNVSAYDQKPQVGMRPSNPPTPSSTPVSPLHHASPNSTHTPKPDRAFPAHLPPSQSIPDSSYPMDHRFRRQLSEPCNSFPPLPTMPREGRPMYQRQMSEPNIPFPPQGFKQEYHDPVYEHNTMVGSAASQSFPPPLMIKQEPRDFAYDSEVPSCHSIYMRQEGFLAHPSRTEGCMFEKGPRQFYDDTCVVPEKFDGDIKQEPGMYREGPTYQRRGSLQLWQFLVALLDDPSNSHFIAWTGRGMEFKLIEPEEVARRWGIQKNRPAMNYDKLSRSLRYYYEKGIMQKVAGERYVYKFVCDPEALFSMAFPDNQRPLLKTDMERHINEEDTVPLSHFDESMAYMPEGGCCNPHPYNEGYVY
Chain of ELF4 (Q99607 whole entry): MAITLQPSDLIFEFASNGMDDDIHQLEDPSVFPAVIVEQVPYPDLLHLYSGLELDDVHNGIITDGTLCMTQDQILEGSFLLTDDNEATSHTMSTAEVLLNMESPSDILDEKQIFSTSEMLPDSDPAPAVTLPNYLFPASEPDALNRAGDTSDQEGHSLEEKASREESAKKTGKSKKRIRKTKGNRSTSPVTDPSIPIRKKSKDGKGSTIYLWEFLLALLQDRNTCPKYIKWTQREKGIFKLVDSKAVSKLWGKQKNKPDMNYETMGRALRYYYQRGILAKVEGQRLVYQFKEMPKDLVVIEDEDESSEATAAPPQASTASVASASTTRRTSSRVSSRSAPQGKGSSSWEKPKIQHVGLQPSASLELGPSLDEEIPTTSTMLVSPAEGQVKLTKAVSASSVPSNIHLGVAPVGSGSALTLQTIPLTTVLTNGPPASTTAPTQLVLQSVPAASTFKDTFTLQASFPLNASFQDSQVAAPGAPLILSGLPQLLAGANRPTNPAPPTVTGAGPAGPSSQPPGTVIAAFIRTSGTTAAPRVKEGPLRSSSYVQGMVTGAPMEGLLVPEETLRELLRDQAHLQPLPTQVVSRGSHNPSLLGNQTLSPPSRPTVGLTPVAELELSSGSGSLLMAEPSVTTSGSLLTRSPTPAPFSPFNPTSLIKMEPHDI
Chain of ELF1 (P32519 whole entry): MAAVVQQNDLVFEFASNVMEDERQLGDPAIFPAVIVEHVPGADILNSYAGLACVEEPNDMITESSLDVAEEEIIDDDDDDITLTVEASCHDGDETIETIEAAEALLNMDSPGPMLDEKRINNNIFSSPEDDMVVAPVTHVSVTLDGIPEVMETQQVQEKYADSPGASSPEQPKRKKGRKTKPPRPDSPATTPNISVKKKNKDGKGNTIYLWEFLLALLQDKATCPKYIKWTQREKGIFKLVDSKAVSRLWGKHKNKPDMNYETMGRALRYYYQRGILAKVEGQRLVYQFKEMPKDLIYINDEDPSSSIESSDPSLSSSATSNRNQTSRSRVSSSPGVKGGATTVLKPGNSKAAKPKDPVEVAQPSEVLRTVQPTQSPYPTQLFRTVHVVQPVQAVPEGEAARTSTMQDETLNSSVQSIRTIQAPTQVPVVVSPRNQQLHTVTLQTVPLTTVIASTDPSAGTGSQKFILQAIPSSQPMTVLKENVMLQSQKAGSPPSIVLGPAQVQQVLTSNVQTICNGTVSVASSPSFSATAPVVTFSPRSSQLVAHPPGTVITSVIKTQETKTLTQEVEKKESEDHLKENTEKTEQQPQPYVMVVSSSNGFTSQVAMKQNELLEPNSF

## CACGCA
[1]
  binding signal: 1.11 fold enrichment (6-mer frequency, TF over GST control)
[2]
  binding signal: 1.01 fold enrichment (6-mer frequency, TF over GST control)
[3]
  binding signal: 1.02 fold enrichment (6-mer frequency, TF over GST control)
[4]
  binding signal: 1.05 fold enrichment (6-mer frequency, TF over GST control)
[5]
  binding signal: 1.01 fold enrichment (6-mer frequency, TF over GST control)
[6]
  binding signal: 1.01 fold enrichment (6-mer frequency, TF over GST control)
[7]
  binding signal: 1.14 fold enrichment (6-mer frequency, TF over GST control)
[8]
  binding signal: 1.05 fold enrichment (6-mer frequency, TF over GST control)
[9]
  binding signal: 1.03 fold enrichment (6-mer frequency, TF over GST control)
[10]
  binding signal: 1.18 fold enrichment (6-mer frequency, TF over GST control)
[11]
  binding signal: 1.04 fold enrichment (6-mer frequency, TF over GST control)
[12]
  binding signal: 1.09 fold enrichment (6-mer frequency, TF over GST control)
[13]
  binding signal: 1.03 fold enrichment (6-mer frequency, TF over GST control)
[14]
  binding signal: 1.07 fold enrichment (6-mer frequency, TF over GST control)
